From PubChem
3T3 cytotox = Cytotoxic Profiling in NIH 3T3 Cell Line of Diverse Libraries Using Quantitative High-Throughput Screening; NIH 3T3 viability, CellTiter-Glo ATP luminescence, 48-72 h; Potency, µM (doses to about 96.7 µM), inactives show top-dose activity change, negative = cytotoxicity, actives largely listed as inhibitors; hit rate 4.3% among 94,000; further: nearly all actives have a fitted effect of over 55% in size
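First NIH 3T3 cells are plated at 400 cells/well; next compound is pinned in; then plates incubate 48 or 72 hr at 37 °C; finally CellTiter-Glo is added and luminescence read after 10 min.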
HEK cytotox = Cytotoxic Profiling in HEK 293 Cell Line of Diverse Libraries Using Quantitative High-Throughput Screening. HEK 293 viability, ATP luminescence (CellTiter-Glo), 48-72 h. Potency, µM (series often up to 115 µM), for the others: at the top dose activity change, negative = cytotoxicity, hits mostly inhibitors. hit rate 6.6% among 94,000. AID 1345083, 2018; further: nearly all actives have a fitted effect of over 60% in size
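HEK 293 cells seeded at 250 cells/well were exposed to compound for 48 or 72 hr at 37 degree Celsius. Viability taken as ATP content by CellTiter-Glo luminescence.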
FLuc inh = Firefly luciferase inhibition profiling of diverse chemical library using quantitative high-throughput screening; Luciferin 4-monooxygenase (Photinus pyralis), P08659; purified P. pyralis luciferase, luminescence, biochemical; Potency, µM (titrated, usually from 115 µM), actives largely listed as inhibitors; hit rate 2.5% among 76,000; AID 1347043, 2019; further: nearly all actives have a fitted effect of over 65% in size
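Inhibitors were tested against purified firefly luciferase in a biochemical, low-substrate format (both substrates at 10uM) and luminescence measured with a CCD imager.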
NPR1 antag = Natriuretic polypeptide receptor (hNpr1) antagonism - Primary qHTS; Atrial natriuretic peptide receptor 1 (Homo sapiens), P16066; HEK293 hNpr1 GloSensor cGMP, ANP-stimulated luminescence; Potency, µM (top dose mostly 46.3 µM), without a hit: at the highest dose activity change, negative = inhibition, hits mostly inhibitors; hit rate 1.6% among 76,000; AID 1347048, 2019; calls by dose curve; further: nearly all actives have a fitted effect of over 60% in size
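HEK293 cells stably expressing human Npr1 and cGMP GloSensor pGS-40F, loaded 2 h with 2% GloSensor reagent, given compound 30 min at room temperature. Luminescence read before and 20 min after 0.1 nM hNppA.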
An asterisk follows results filed as active; i = inactive; ? = inconclusive; . = no result given; ! = not active in a repeat; [ ] = another dose, or the depositor's remark. Shown are actives, neighbours in structure and some others; about 11% of the full set was active somewhere. Unless noted, the call rests on the fitted dose curve; in most records, active means well fitted curve in the direction sought with a large enough effect; inconclusive means small, poorly fitted or top-dose-only effect, or another doubt; inactive means no such curve, though single readings can be large; an effect the other way counts as inactive or inconclusive. On the % scale 0 is the no-effect control and ±100 the full control effect; potency means the concentration at half of the fitted maximal effect.

SMILES	3T3 cytotox	HEK cytotox	FLuc inh	NPR1 antag
CN1CC(C(=O)NCCCc2ccccc2)NC1=O (stereo not given)	-12%[138 µM]	1%[172 µM]	.	.
Cc1ccc(C2Cn3nnc(-c4nc(-c5cccc(Cl)c5)no4)c3CO2)c(C)c1 (stereo not given)	-1%	13%	i	1%
CC1(COCC2CC2)COc2ccc(C(=O)Nc3ccc4[nH]ccc4c3)cc2N1 (stereo not given)	45µM*	?	16µM*	?
O=C(NCc1ccc2c(c1)OCO2)c1cnc2c(c1)N([S+](=O)([O-])c1cccnc1)CCC2	?	-17%	i	4%
CN(C)c1ccc(-n2c(=O)c(C(=O)NCC(F)(F)F)nc3cccnc32)cc1	-17%	i	.	.
COc1ccccc1-c1cnc(Nc2ccc(Cl)cn2)c2c1CCO2	?	63µM*	?	-23%[70.6 µM]
Cc1ccc(C(=O)Nc2cc(-c3cccnc3)nn2-c2ccccc2)cc1	?	-28%	.	.
CC1=C[C@@H](CNC(=O)c2cncnc2)[C@H](C(C)C)C[C@H]1Cc1nnc(-c2ccncc2)o1	?	79µM*	i	-19%[70.6 µM]
Cc1ccc(CN2CCc3nc(C(=O)Nc4nc(C)cs4)oc3CC2)cc1	?	71µM*	i	-21%[70.6 µM]
N#Cc1cccc(CN2C[C@H](O)C[C@H]2c2nc(-c3ccc4c(c3)OCO4)no2)c1	?	100µM*	?	-6%[70.6 µM]
CC(C)C(=O)NCCNC(=O)c1ccc(-c2cccc(C(F)(F)F)c2)cc1	-23%	?	.	.
Cn1ncc2c(C(=O)NCc3cccc(C(F)(F)F)c3)cc(-c3ccc(C(F)(F)F)cc3)nc21	-2%	-7%	.	.
CCS(=O)(=O)N1C[C@@H](C(=O)NCc2ccc(C)o2)[C@H](c2ccncc2)C1	-14%	-5%	.	.
Cc1ccc(C)c(NC(=O)Cn2ccn3nc(-c4ccc(F)cc4)c(CO)c3c2=O)c1	i	0%	i	1%
Cc1oc2ccn(Cc3ccc(F)cc3)c(=O)c2c1C(=O)O	2%	6%	i	2%
CC(C)NC(=O)c1cc(-c2ccccc2F)cc2c1OCCN2Cc1cccnc1	79µM*	89µM*	i	-26%[70.6 µM]
COc1cccc(C(=O)N2CCC(C(=O)N3CCCC(c4nc5ccncc5[nH]4)C3)CC2)c1 (stereo not given)	-15%	-11%	.	.
CC1=C[C@@H](CNC(=O)Cn2cnnn2)[C@H](C(C)C)C[C@H]1Cc1nc2ccccc2n1C	89µM*	?	i	?
CCc1cccc(NC(=O)C2(Cc3ccccc3)CCCCC(=O)N2)c1 (stereo not given)	-12%	?	.	.
COc1ccc(CNC(=O)c2ccc(-c3ccc(N4CCSCC4)nc3)cc2)cc1	i	-7%	i	-1%
CCC1Oc2ccc(NC(=O)Cc3ccccc3)cc2CN(Cc2ccc3c(c2)OCO3)C1=O (stereo not given)	?	35µM*	i	-15%
CC1=C[C@@H](CNS(=O)(=O)c2cccc(F)c2)[C@H](C(C)C)C[C@H]1CC(=O)O	45µM*	-31%[172 µM]	i	-1%[70.6 µM]
COc1cccc(NC(=O)Cc2c[nH]c3ncc(-c4ccccc4C)cc23)c1	?	71µM*	i	?
COCCNC(=O)c1cc(-c2ccc(OC)cc2)nc2onc(C3CCNC3)c12 (stereo not given)	-16%	-27%	.	.
c1cc(-c2cc3c(ccn3Cc3ccncc3)c(N3CCOCC3)n2)c2cc[nH]c2c1	35µM*	32µM*	i	-16%[70.6 µM]
SMILES	3T3 cytotox	HEK cytotox	FLuc inh	NPR1 antag
COCCN1C(=O)CCc2cc(NC(=O)COC)ccc21	0%	6%	i	1%
CNC(=O)c1cc(C)nc2onc(C3CCCN3C(=O)c3ccccc3F)c12 (stereo not given)	-23%	-1%	.	.
O=C(c1cccc2[nH]ccc12)N1CCC(n2cc(-c3nc(-c4ccccc4)no3)nn2)C1 (stereo not given)	?	?	?	11µM*
CC(C)CCN(C)Cc1cccc(C(F)(F)F)c1	-13%[138 µM]	4%[172 µM]	.	.
COc1ccc(Nc2ccnc(N3CCC(C(=O)NCc4ccccc4OC)CC3)n2)cc1	32µM*	28µM*	.	.
Cc1nn2c(c1-c1ccccc1C(C)C)N(C(=O)CCc1cccnc1)CCC2	?	-24%[172 µM]	i	-25%[70.6 µM]
CCN1c2cc(C(=O)NCc3cccc(Cl)c3)ccc2C(=O)N2CCCCCC21 (stereo not given)	?	?	i	-18%
Cn1ncc2c(C(=O)NCc3cccnc3)cc(-c3ccc(Cl)nc3)nc21	22µM*	?	.	.
COc1ccc2[nH]c3c(c2c1)CCNC31CCN(C(=O)c2ccc(C)s2)CC1	?	11µM*	i	2%
COc1ccc(CCNC(=O)c2cn3cc(-c4ccccc4)sc3n2)cc1	-18%	-24%	.	.
Cn1cccc1C(=O)NC1CCCN(c2cc(-c3ccc(Cl)cc3)[nH]n2)C1 (stereo not given)	40µM*	40µM*	?	-30%
Cc1ccc(C(=O)N2CCC3(CC2)CC(c2cccc(C(F)(F)F)c2)=NO3)cc1	?	45µM*!	i	-26%
Cc1nn2c(c1-c1ccccc1Oc1ccccc1)N([S+](=O)([O-])c1cccnc1)CCC2	?	?	i	-17%
CC(c1cccs1)N(C)C(=O)Nc1ccc(Cl)cc1 (stereo not given)	79µM*	?	45µM*	1%[70.6 µM]
Cc1cc(C2CC(C(=O)NCc3ccc4c(c3)OCO4)CN(C(=O)c3ccccc3)C2)ccc1F (stereo not given)	?	?	i	-17%
Cc1noc(C)c1S(=O)(=O)N(C)C1CCCc2ccccc21 (stereo not given)	-22%[138 µM]	?	i	14%[70.6 µM]
Cc1noc(C)c1-c1cc2c(cc(C)n2C)c(-c2ccc(CO)cc2)n1	32µM*	?	i	1%[70.6 µM]
Cc1ccc(CN2CCCC(c3nn(-c4ccc(Cl)cc4)c(=O)[nH]3)C2)cc1 (stereo not given)	?	35µM*	i	-26%
CCCCn1c(=O)c(C(=O)NC)nc2cccnc21	1%[138 µM]	i	.	.
Cc1ccccc1C(=O)N1CCCC(C(=O)N2CCC(c3nc4ncccc4[nH]3)C2)C1 (stereo not given)	-17%	-3%	.	.
Cc1ccsc1C(=O)N1CCc2nnc([C@@H]3C[C@@H](O)CN3C)n2CC1	i	2%	i	4%
Cc1nn(-c2ccccc2)c2c1C(C(C)C)N(C1CCN(C(=O)c3ccccc3F)C1)C2=O (stereo not given)	?	79µM*	.	.
O=C(NC1CCN(Cc2cccc(-c3ccc(F)c(F)c3)c2)CC1)c1ccc(F)cc1	40µM*	40µM*	.	.
CC(=O)c1ccc(NC(=O)Cn2c(N3CCc4ccccc4C3)nc(C)cc2=O)cc1	28µM*	35µM*	i	-27%
COc1ccccc1Nc1ncc2c(n1)CN(C(=O)c1cccc(C#N)c1)CCN2	-24%[138 µM]	79µM*	i	?
O=C(c1ccc2nnc(-c3cc(F)ccc3F)n2c1)N1CCOCC1	-11%	4%	.	.
